Columns and labels:
Assay type in all cases: functional
[1] = biological target: Solute carrier family 2, facilitated glucose transporter member 1 (Homo sapiens) (UniProt P11166); assay: ST_JUDE_LEISH: Cytotoxicity at 2uM final concentration against transgenic Leishmania Mexicana promastigotes LmGLUT1 that are glucose transport deficient and complemented with the human glucose transporter GLUT1. Activity is measured by DNA content using SYBR green in vitro
[2] = biological target: Hexose transporter 1 (Plasmodium falciparum) (UniProt O97467); assay: ST_JUDE_LEISH: Cytotoxicity at 2uM final concentration against transgenic Leishmania Mexicana promastigotes LmPfHT that are glucose transport deficient and complemented with the Plasmodium falciparum hexose transporter. Activity is measured by DNA content using SYBR green in vitro
[3] = biological target: Glucose transporter (Leishmania mexicana) (UniProt O61059); assay: ST_JUDE_LEISH: Cytotoxicity at 2uM final concentration against transgenic Leishmania Mexicana promastigotes LmGT2 that are glucose transport deficient and complemented with the L. Mexicana glucose transporter 2. Activity is measured by DNA content using SYBR green in vitro

Chain of Solute carrier family 2, facilitated glucose transporter member 1 (Homo sapiens) (P11166 whole entry): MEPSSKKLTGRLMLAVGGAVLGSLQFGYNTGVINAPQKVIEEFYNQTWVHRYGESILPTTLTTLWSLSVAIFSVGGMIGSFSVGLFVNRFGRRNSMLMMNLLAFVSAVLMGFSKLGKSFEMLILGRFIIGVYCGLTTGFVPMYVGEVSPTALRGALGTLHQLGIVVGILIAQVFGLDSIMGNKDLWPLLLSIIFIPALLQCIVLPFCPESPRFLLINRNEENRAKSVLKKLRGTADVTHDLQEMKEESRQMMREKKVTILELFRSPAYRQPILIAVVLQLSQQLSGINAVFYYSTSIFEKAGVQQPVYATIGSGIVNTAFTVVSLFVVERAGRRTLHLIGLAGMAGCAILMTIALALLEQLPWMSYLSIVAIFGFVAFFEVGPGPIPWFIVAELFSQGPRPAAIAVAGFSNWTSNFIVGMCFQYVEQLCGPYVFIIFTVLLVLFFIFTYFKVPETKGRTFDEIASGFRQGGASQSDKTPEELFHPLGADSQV

SMILES	inhibition [1] [%]	inhibition [2] [%]	inhibition [3] [%]
Cc1cc(O)nc(NC(=N)NOCc2ccccc2)n1	-1.66	1.03	1.07
COc1ccc(-c2nonc2NC(=O)c2ccc(OC(C)C)cc2)cc1OC	0.75	3.06	3.04
CCc1cn2c3c(cc(C(=O)N[C@@H](Cc4ccccc4)[C@H](O)CN[C@@H](C)CC)cc13)N(C)S(=O)(=O)CC2	0.43	2.23	-0.58
O=C(/C=C/c1ccc(Cl)cc1)NCCCCCN1CCCC(C(=O)Nc2cccc(Cl)c2)C1 (configuration not stated)	2.85	2.1	3.91
COc1ccc(CNCc2ccc(-c3ccc(-c4nc5cccc(C)c5[nH]4)s3)cc2)cc1	18.1	13.2	12.6
Nc1c2ccccc2nc2cc(C(F)(F)F)ccc12	2.83	5.91	1.3
O=C(Nc1ccc2c(c1)CCC2)N[C@H]1CCN(Cc2ccc(OCCCN3CCCCC3)cc2)C1	1.25	2.37	2.47
CCN(CCCN1CCCCC1)c1cc(C)nc(Nc2cc(F)cc(F)c2)n1	5.16	4.98	4.62
Cc1ccnc(NC(c2ccc(Cl)c([N+](=O)[O-])c2)c2ccc3cccnc3c2O)c1 (configuration not stated)	0.43	-0.87	-1.39
O=c1cc(NCCCNCc2cccc(OC(F)(F)F)c2)[nH]c2ccccc12	2.97	-3.41	4.57
c1ccc(Oc2ccc(Nc3nncc4ccccc34)cc2)cc1	1.62	0.25	-4.56
CN(C)Cc1ccc2nc(-c3cccc(Cc4cc(Cl)ccc4OCc4ccc(Cl)cc4F)n3)[nH]c2c1	-0.36	-0.21	-1.22
CN(C)CCCOc1ccc(CNCC(C)(C)c2nc(-c3ccc(Cl)c(O)c3)c(-c3ccncc3)[nH]2)cc1	3.39	1.89	2.83
CCCOc1ccc(-c2nonc2NC(=O)c2ccccc2OC)cc1OCCC	12	14.6	10.7
O=c1[nH]ccc2nc(N[C@@H]3CCCNC3)nc(Nc3ccc(S(=O)(=O)N4CCOCC4)cc3)c12	0.92	2.1	-0.68
CC(C)COc1ccc(Cl)cc1Cc1nc(-c2nc3cccc(CN4CCN(C)CC4)c3[nH]2)cs1	0.6	0.77	0.67
CN1CCc2cc(O)c(NS(=O)(=O)c3ccc(-c4ccc(Cl)cc4)cc3)cc2CC1	12.4	9.38	9.99
CCn1c(-c2nonc2N)nc2c(-c3cccc(NC(=O)Nc4ccccc4OC)c3)ncc(OCCCN)c21	2.94	3.41	3.42
CC(C)(C)SC1SC(SC(C)(C)C)C(OC(=O)c2ccccc2)C(OC(=O)c2ccccc2)C1OC(=O)c1ccccc1 (configuration not stated)	-0.52	-0.69	-0.49
Cc1cc(N2CCN(C)CC2)nc2ccc(NC(=O)Cc3cccc(C(F)(F)F)c3)cc12	2.34	1.8	5.56
O=C(O)Cc1ccc(-c2c[nH]c3ncc(-c4cccc5ncccc45)cc23)cc1	2.28	1.77	0.63
CC1CCCN(C(=O)C(C)Nc2cc(Cl)ccc2N2CCOCC2)C1 (configuration not stated)	1.2	1.09	-0.78
CS(=O)(=O)N(CC(O)Cn1c2ccc(Cl)cc2c2cc(Cl)ccc21)c1ccccc1 (configuration not stated)	0.79	1.45	2.64
Cc1cc(NC(=O)Nc2ccc3sccc3c2)c2ccccc2n1	2.24	2.66	0.53

SMILES	inhibition [1] [%]	inhibition [2] [%]	inhibition [3] [%]
COc1ccc(-c2csc3nc(C)nc(Cl)c23)cc1OC	-0.82	0.48	0.63
CN(C)c1ccc(CN2CCCC(CNC(=O)c3ccc(-c4cccc(C(F)(F)F)c4)s3)C2)cc1 (configuration not stated)	1.33	1.64	-0.14
NC1=NC(c2ccccc2)(c2ccccc2)C(=O)N1Cc1ccccc1Br	7.09	4.75	6.62
CCc1cc2c3c(N)nc(N)nc3ccc2n1C(C)(C)C	96	94.4	78.4
COc1ccc2nccc([C@@H](O)CN3CCC(NC(=O)/C=C/c4ccc5ccccc5n4)CC3)c2c1	15.2	13.2	7.42
CC(C)(CNC(=O)[C@@H]1CCCN(CCOc2ccc(F)c(F)c2)C1)c1nc(-c2ccc(Cl)c(O)c2)c(-c2ccncc2)[nH]1	0.3	-0.12	1.28
CC[C@H]1CN(C/C=C/c2ccc(OC)cc2)CC[C@H]1CCCc1ccnc2ccc(O)cc12	2.15	2	1.51
O=C(NCc1ccc(F)cc1)c1ccc(N2CCN(c3ccncc3)CC2)cn1	2.68	-0.85	1.79
Cc1c(Cl)ccc2sc(N3CCN(C(=O)c4ccc([N+](=O)[O-])o4)CC3)nc12	71.9	57.6	30
COc1ccc2nccc([C@@H](O)CN3CCC(NC(=O)C(c4cccs4)N4CCN(c5ccc(F)cc5)CC4)CC3)c2c1 (some centres not stated)	5	3.71	4.65
CC(=O)Nc1[nH]c(-c2ccccc2)nc1C(N)=O	-1.96	-0.89	-1.65
Cc1cc(C(=O)OCC(=O)Nc2c(C)n(C)n(-c3ccccc3)c2=O)c(C)n1-c1ccc(F)cc1	-2.25	-1.81	-0.97
O=c1[nH]ccc2nc(N[C@@H]3CCNC3)nc(Nc3cc(Cl)cc(Cl)c3)c12	7.56	8.18	9.4
CN1CCc2ccc(NC(=O)Nc3ccc(Cl)c(Cl)c3)cc2C1	4.69	3.67	3.54
COc1ccc2nccc([C@@H](O)CN3CCC(NCc4cc5cccc(OC)c5o4)CC3)c2c1	1.32	3.57	-0.75
O=C(NC(=O)c1ccccc1)NC1CCN(c2ccnc3cc(Cl)ccc23)C1 (configuration not stated)	-0.37	1.75	0.92
CCCc1ccccc1OCC(O)CN(C1CCCC1)C1CCCC1 (configuration not stated)	6.36	6.68	5.96
N=c1[nH]c2cccc3ccc4cccc1c4c32	9.96	9.29	7.95
O=C(Nc1ccc([N+](=O)[O-])cc1)Nc1cc(OCC(F)(F)F)cc(OCC(F)(F)F)c1	4.64	5.79	4.56
CN(/N=C/C=C/c1ccc(Cl)cc1)c1nc(NCCc2ccc(O)cc2)nc(N2CCNCC2)n1	-0.76	0.71	-0.16
O=C(Nc1ccc(C(F)(F)F)cc1)NC1CCN(c2ccnc3ccccc23)CC1	4.74	3.35	-3.98
COc1ccc2nc(C)cc(N/N=C/C=C/c3ccccc3)c2c1	5.48	7.46	3.79
O=C(NCCCc1ccccc1)c1ccc(O)c(-c2cc(Cl)cc(Cl)c2)c1	4.73	4.32	3.61
Cc1cc2c3c(N)nc(N)nc3ccc2n1C	6.53	10.4	5.15

SMILES	inhibition [1] [%]	inhibition [2] [%]	inhibition [3] [%]
Cc1cc(NC2CCCC2)nc(Nc2ccccc2F)n1	11.8	4.74	2.95
COc1ccc(C2N=C(N)N=C(N)N2OCc2ccccc2)cc1OC (configuration not stated)	0.67	2.45	2.49
N=c1n(Cc2ccc(Cl)cc2)c2ccccc2n1CC(O)c1ccc(Cl)c(Cl)c1 (configuration not stated)	0.04	1.87	-1.55
ON=C1CCc2cc(-c3cc(-c4ccc(OC5CCNCC5)cc4)oc3-c3ccncc3)ccc21	1.43	3.53	-0.04
CC(C)(C(=O)Nc1ccc(C2CCC(NCC3CC3)CC2)c(Cl)c1)c1ccc(C(F)(F)F)cc1 (configuration not stated)	0.29	0.31	-0.91
COc1ccccc1C(=O)N1CCN(Cc2cccs2)CC1	7.76	7.28	9.06
CC(C)(C)c1ccc(CN2CCC(CNC(=O)c3cc(-c4cccc(Cl)c4)cs3)C2)cc1 (configuration not stated)	16.7	3.66	1.5
O=C(CC1CCCC1)N(Cc1ccc(-c2ccc(CNC3Cc4ccccc4C3)cc2)cc1)CC1CCCCN1 (configuration not stated)	38.3	4.62	2.06
O=C(/C=C/c1ccc(C(F)(F)F)cc1)N1CCc2cc3nccc(N4CCN5CCC[C@H]5C4)c3cc21	1.68	2.34	0.92
CCN(CC)CCN(Cc1ccc(-c2ccc(C(F)(F)F)cc2)cc1)C(=O)Cn1c(CCc2c(F)ccc(F)c2F)nc(=O)c2ccccc21	0.63	1.87	1.43
O=C(/C=C/c1ccc(Cl)c(Cl)c1)NCCCCCN1CCCN(C(=O)Nc2cc(F)cc(F)c2)CC1	9.22	8.04	8.86
CCc1nc(N)nc(N)c1-c1ccc2c(c1)CCCC2	2.54	3.35	2
O=C(NC1CCC(N2CCC(c3ccccc3C(F)(F)F)CC2)CC1)c1cc2ccccc2[nH]1 (configuration not stated)	8.86	5.68	31.2
COc1ccc(C(C(=O)NC2CCN(C[C@H](O)c3ccnc4ccc(OC)cc34)CC2)N2CCN(c3ccc([N+](=O)[O-])cc3)CC2)cc1 (some centres not stated)	2.67	1.79	2.85
N#Cc1ccc(N[C@@H](CC2CCCCC2)C(=O)NCc2cc(F)c(F)cc2F)c2ccccc12	13	14.1	12
CCCCCCc1cc2cc(-c3nc(-c4ccc(OC)cc4)cs3)c(=O)oc2cc1O	–	–	-8.01
CCCCCCc1ncc(-c2cc3cc(O)c(-c4ccccc4)cc3oc2=O)s1	–	–	-5.92
O=C(N[C@H]1CCN(Cc2ccc(OCCN3CCNCC3)c(Cl)c2)C1)c1ccc(Cl)c(Cl)c1	-1.27	-3.15	-2.23
O=C(/C=C/c1ccc(Cl)c(Cl)c1)NCCCCCN1CCCN(C(=O)Nc2cc(Cl)nc(Cl)c2)CC1	5.11	6.64	5.94
Cc1ccccc1C1CCN(C2CCC(NC(=O)c3ccc(-c4cc(C(F)(F)F)nn4C)s3)CC2)CC1 (configuration not stated)	10.8	9.92	9.51
CCc1cn2c3c(cc(C(=O)N[C@@H](Cc4ccccc4)[C@H](O)CNCc4ccccc4C)cc13)N(C)S(=O)(=O)CC2	3.43	2.3	1.96
CSc1ccc(NC(=O)Nc2cc(C)nc3ccccc23)cc1Br	-2.43	0.36	0.36
O=[N+]([O-])c1cccc(CNC2CCN(Cc3ccc(-c4ccccc4)cc3)CC2)c1	1.94	8.06	2.9
COc1cccc2cc(C(=O)N[C@@H](CC(C)C)C(=O)NC3CC[C@@H](C)N(C(=O)Nc4ccncc4)CC3=O)oc12 (some centres not stated)	9.49	4.38	3.24

Source: ChEMBL document CHEMBL3433997, “St. Jude Leishmania screening dataset” (2016)
